Bioassay records deposited in PubChem BioAssay by several laboratories.
Most compounds without a hit are left out; they make up all but 5.9% or so of the library.
ALR H2O2 inh: inhibitors of human ALR sulfhydryl oxidase, primary screen, biochemical, H2O2 detection, HRP-luminol luminescence, single point; FAD-linked sulfhydryl oxidase ALR (Homo sapiens), P55789; purified ALR, DTT oxidation; inhibition, % (no concentration beside the values); 290,000 compounds, 3.8% hits; AID 485317, 2010;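 active means mean replicate inhibition above about 79%, with every replicate also reaching it, limit read from the data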
ABHD5-PLIN5 inh: ABHD5-PLIN5 interaction inhibitors, primary screen, cell lysate, split luciferase complementation, luminescence; Split G. princeps luciferase complementation, 4 h; inhibition, % at 4 µM; 360,000 compounds, 0.78% hits; AID 602281, 2012;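 active means inhibition above the mean inhibition across every tested compound plus 3 SD, cut at about 22% in these data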
PRMT1 FP inh: PRMT1 methyltransferase inhibitors, primary screen, biochemical, fluorescence polarization | Protein arginine N-methyltransferase 1 (Homo sapiens), Q99873 | recombinant PRMT1, activity-based probe fluorescence polarization | inhibition, % at 2.79 µM | 370,000 compounds, 1.3% hits | AID 652257, 2013;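 active means inhibition above about 21% made by adding two undisclosed values, limit read from the data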
Target sequence (Q99873 whole entry, looked up): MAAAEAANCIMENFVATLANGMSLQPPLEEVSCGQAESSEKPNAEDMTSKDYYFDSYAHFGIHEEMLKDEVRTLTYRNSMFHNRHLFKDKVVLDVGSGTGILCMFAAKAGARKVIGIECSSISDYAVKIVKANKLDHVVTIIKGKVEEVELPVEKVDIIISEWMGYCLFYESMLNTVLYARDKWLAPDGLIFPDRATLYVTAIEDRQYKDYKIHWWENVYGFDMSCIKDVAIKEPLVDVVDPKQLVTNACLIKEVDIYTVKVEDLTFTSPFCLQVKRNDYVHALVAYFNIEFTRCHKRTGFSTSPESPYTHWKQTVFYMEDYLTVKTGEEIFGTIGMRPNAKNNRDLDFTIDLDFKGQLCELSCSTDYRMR
Rtt109 HAT inh: inhibitors of C. albicans Rtt109/Vps75 HAT, primary screen, biochemical, ThioGlo CoA-SH fluorescence, plate reader; Histone acetyltransferase RTT109 (Candida albicans (strain SC5314 / ATCC MYA-2876)), …; purified Rtt109/Vps75, 4 h; inhibition, % at 34.9 µM; 330,000 compounds, 0.16% hits; AID 540336, 2011;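 active means inhibition of at least 50% in every replicate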
Target sequence (Q5AAJ8 whole entry, looked up): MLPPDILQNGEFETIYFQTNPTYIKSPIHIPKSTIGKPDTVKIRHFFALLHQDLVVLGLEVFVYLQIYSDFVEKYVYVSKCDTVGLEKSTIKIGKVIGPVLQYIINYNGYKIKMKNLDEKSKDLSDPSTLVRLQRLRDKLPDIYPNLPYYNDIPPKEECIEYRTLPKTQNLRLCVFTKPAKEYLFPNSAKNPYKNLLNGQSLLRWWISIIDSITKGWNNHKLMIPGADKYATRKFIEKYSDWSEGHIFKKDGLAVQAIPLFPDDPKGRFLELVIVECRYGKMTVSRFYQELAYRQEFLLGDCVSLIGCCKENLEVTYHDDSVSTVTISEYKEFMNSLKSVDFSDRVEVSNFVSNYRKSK
rCAG binder-1: binders of r(CAG) RNA repeats, primary screen, biochemical, fluorescence; AID 651821, 2012; inhibition, % at 3 µM; r(CAG) RNA repeat, TO-PRO-1 dye displacement fluorescence; 370,000 compounds, 1.3% hits;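 active means inhibition above the plate cutoff, the mean of all test compounds on that plate plus 3 SD, cut at about 35% in these data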;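 further: higher means more dye released from RNA so lower well fluorescence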
LANA-H2A inh: blockers of LANA interaction with H2A/H2B – biochemical, FP readout, HTS, primary screen. cell-free LANA-H2A/H2B peptide, fluorescence polarization. inhibition, % (concentration not given with the values). 320,000 compounds, 0.6% hits; in the data active means inhibition mostly above about 10%, no sharp cut-off; inactive means mostly below about 6.7%
rCAG bind conf: small molecules binding CAG repeat RNA – biochemical, fluorescence, confirmation | 4,300 compounds, 70% hits | r(CAG) RNA repeat, TO-PRO-1 dye displacement fluorescence | inhibition, % at 3 µM | AID 652065, 2013 | shares compounds with rCAG binder-1;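 active means inhibition above a per-plate cutoff, the mean inhibition of sample wells plus 3 SD, cut at about 35% in these data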;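 further: loss of TO-PRO-1 fluorescence as compound displaces dye from 1x1 AA loop RNA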
dCAG dye counter: displacement of TO-PRO-1 from CAG DNA duplex, counter-screen for rCAG RNA repeat binder project, biochemical, fluorescence, TO-PRO-1 dye, d(CAG) DNA oligo. d(CAG) DNA oligo TO-PRO-1 dye displacement. inhibition, % at 3 µM. AID 652068, 2013. shares compounds with rCAG binder-1. 4,300 compounds, 94% hits;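 active means inhibition above its plate's cutoff, the mean test-well inhibition plus 3 SD, cut at about 4.8% in these data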;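 further: hits displace the dye from DNA and so lower well fluorescence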
dCAG dye DR: inhibitors of DNA CAG/GTC TO-PRO-1 complex, dose response, counter-screen for rCAG RNA repeat binder project, biochemical, fluorescence, TO-PRO-1 dye; shares compounds with rCAG binder-1; DNA CAG/GTC duplex TO-PRO-1 dye displacement fluorescence; IC50, µM; 250 compounds, 20% hits; AID 686960, 2013; in the data active means IC50 below about 10 µM
dCAG TOPRO ctr: TO-PRO-1 dye complex inhibitors on d(CAG) DNA, dose response, counter-screen, biochemical, fluorescence, late stage; 30 compounds, 80% hits; d(CAG) DNA duplex TO-PRO-1 dye displacement; shares compounds with rCAG binder-1; IC50, µM
rCAG binder-2: molecules binding r(CAG) RNA repeats, late stage dose response, late-stage follow-up, biochemical, fluorescence, dose response, powder samples. shares compounds with rCAG binder-1. r(CAG) RNA TO-PRO-1 dye displacement. IC50, µM. 30 compounds, 100% hits
Large screens that a line does not name were inactive (follow-up assays come after a bar, where shown). Unless noted, how the calls were made is not given here.

COc1cccc(NC(=S)N(Cc2ccc(Cl)cc2)Cc2ccc(C(=O)O)cc2)c1	rCAG binder-1 53.5 (no result: ALR H2O2 inh) | rCAG bind conf 41.7 | dCAG dye counter 11.0
Cc1ccc(Cl)cc1N1CCN(C(=O)Cc2c(C(=O)O)[nH]c3ccc(Cl)cc23)CC1	rCAG binder-1 74.1 | rCAG bind conf 83.6 | dCAG dye counter 54.8
O=C1NCCC/C1=N/Nc1cc(F)ccc1F	none (no result: ALR H2O2 inh)
O=C(O)c1cc(S(=O)(=O)Nc2ccc(OCc3ccccc3)cc2)ccc1Br	rCAG binder-1 45 | rCAG bind conf inactive | dCAG dye counter 7.5
COCCn1c(=O)[nH]c2cc(C(=O)N3CCN(c4cccc(C(F)(F)F)c4)CC3)ccc2c1=O	none
CC(C)N(Cc1c(O)ccc2c(=O)c(-c3ccc(Cl)cc3)coc12)C(C)C	rCAG binder-1 42 | rCAG bind conf inactive | dCAG dye counter 10
CNS(=O)(=O)c1cccc(C(=O)OCC(=O)NC(C)CCc2ccccc2)c1 (stereo not drawn)	none (no result: ALR H2O2 inh)
COC(=O)c1c(NS(=O)(=O)c2ccc3ccccc3c2)sc2c1CCCC2	rCAG binder-1 44 | rCAG bind conf 70 | dCAG dye counter 32 | dCAG dye DR inactive | dCAG TOPRO ctr 2.9 | rCAG binder-2 1
Cc1ccc(-n2c(Cc3cccs3)nnc2SCc2ccc(Br)cc2)cc1	none (no result: ALR H2O2 inh, ABHD5-PLIN5 inh, Rtt109 HAT inh, LANA-H2A inh)
N#CC1=C(S)N(c2ccccc2)C(c2ccc(-c3ccccc3Cl)o2)NC1=O (stereo not drawn)	Rtt109 HAT inh inconclusive, rCAG binder-1 52 | rCAG bind conf 76 | dCAG dye counter 40
Cc1nc(-c2cccc(S(=O)(=O)N3CCCCC3)c2)cs1	none
COc1ccc(Cc2nnc(NS(=O)(=O)c3ccc(Cl)cc3)s2)cc1OC	rCAG binder-1 49 | rCAG bind conf 53 | dCAG dye counter 16
Cc1noc(NS(=O)(=O)c2ccc(NC(=O)Cc3ccc([N+](=O)[O-])cc3)cc2)c1C	none
CCn1c(COc2ccc3ccccc3c2C)nnc1SCC(=O)Nc1cccc(C(=O)O)c1	rCAG binder-1 67.6 | rCAG bind conf 60.3 | dCAG dye counter 26.9
CC(C)(C)c1ccc(S(=O)(=O)NC(=O)C2(C)CCN2C(=O)Cc2cc(F)ccc2F)cc1 (stereo not drawn)	rCAG binder-1 38 (no result: ALR H2O2 inh, Rtt109 HAT inh, LANA-H2A inh) | rCAG bind conf inactive | dCAG dye counter 5.6
COc1cccc(C(=O)Nc2cccc(NC(=O)c3ccccc3Cl)c2)c1	none
O=C(O)c1ccccc1-c1ccccc1C(=O)Nc1ccc2c(c1)C(O)c1ccccc1-2 (stereo not drawn)	none (no result: ALR H2O2 inh, Rtt109 HAT inh, LANA-H2A inh)
Cc1cnc(C(=O)N2CCc3c([nH]c4ccccc34)C2c2ccc(F)cc2)cn1 (stereo not drawn)	none
CCCC1CCC2(CC1)CCC2OC(=S)Nc1cccc(C(F)(F)F)c1 (stereo not drawn)	none (no result: ALR H2O2 inh, ABHD5-PLIN5 inh, Rtt109 HAT inh, rCAG binder-1, LANA-H2A inh)
COc1ccc(CN(CCN2CCOCC2)C(=O)c2cccc(F)c2)cc1OC	none (no result: ALR H2O2 inh, ABHD5-PLIN5 inh, Rtt109 HAT inh, LANA-H2A inh)
CCCC1CCC2(CC1)CCC2OC(=O)Nc1ccccc1C (stereo not drawn)	none (no result: ALR H2O2 inh, ABHD5-PLIN5 inh, Rtt109 HAT inh, rCAG binder-1, LANA-H2A inh)
CCc1cc(=O)oc2cc(C)cc(OCC(=O)N[C@@H](CSCc3ccccc3)C(=O)O)c12	rCAG binder-1 47 | rCAG bind conf 40 | dCAG dye counter 8.3
CC(=O)Nc1ccc(CN(C)c2c(C)nc3ccc(C(=O)N(C)Cc4ccco4)cn23)cc1	none (no result: ALR H2O2 inh, Rtt109 HAT inh, LANA-H2A inh)
CC1(Cc2ccccc2Cl)C(=O)Nc2c(Cl)cccc21 (stereo not drawn)	none (no result: ALR H2O2 inh, Rtt109 HAT inh, LANA-H2A inh)
CCOC(=O)c1c(NC(=O)c2c(C(=O)O)cccc2[N+](=O)[O-])sc2c1CCCC2	rCAG binder-1 47 | rCAG bind conf inactive | dCAG dye counter 10.0
Cc1cc(NC(=O)c2ccno2)no1	none
CS(=O)(=O)C1=NSC2=NC(=O)/C(=C\c3cccn3-c3ccc(Cl)cc3)C(=N)N21	rCAG binder-1 85, LANA-H2A inh 48 | rCAG bind conf 85 | dCAG dye counter 54
O=C(NCC1CCCO1)c1onc(CSc2cccc3ccccc23)c1C(=O)O (stereo not drawn)	rCAG binder-1 42.4 | rCAG bind conf 40.0 | dCAG dye counter 6.2
O=C(NC(=S)Nc1ccc(S(=O)(=O)Nc2nccs2)cc1)c1ccc(F)cc1	rCAG binder-1 53 | rCAG bind conf 38 | dCAG dye counter 14
COC(=O)[C@]12C[C@H](CC(=O)NCC3CCCCC3)C(=O)N(CCc3ccc(OC)c(OC)c3)C1=C[C@H](COCc1ccccc1)O[C@@H]2C	none (no result: ALR H2O2 inh, ABHD5-PLIN5 inh, Rtt109 HAT inh, LANA-H2A inh)
CCN(CC)c1nc(N)c2c(N)nc3c(c2c1C#N)CC(c1ccccc1)O3 (stereo not drawn)	none
O=C(NNC(=O)c1ccccc1O)c1ccc(Cl)c(S(=O)(=O)N2CCc3ccccc32)c1	rCAG binder-1 48 | rCAG bind conf 52 | dCAG dye counter 19
Cc1ccsc1/C=C1\SC(=S)N(CC2CCCO2)C1=O (stereo not drawn)	rCAG binder-1 35.9 | rCAG bind conf inactive | dCAG dye counter inactive
C/C(=N\NC(=O)c1cc2ccccc2cc1O)c1cccs1	rCAG binder-1 50 (no result: ALR H2O2 inh) | rCAG bind conf inactive | dCAG dye counter inactive
COCc1cc(N2CCN(C(=O)OC(C)(C)C)C[C@@H]2C)ccc1Br	none (no result: ALR H2O2 inh, ABHD5-PLIN5 inh, Rtt109 HAT inh, LANA-H2A inh)
CN(Cc1ccccc1)C(=O)OCc1cn(Cc2cc(F)cc(F)c2)nn1	none (no result: ALR H2O2 inh, ABHD5-PLIN5 inh, Rtt109 HAT inh, LANA-H2A inh)
CC1CCN(C(=O)CSc2nnc(N)s2)CC1	none
O=C(N=Nc1c(O)[nH]c2ccccc12)c1cc(NS(=O)(=O)c2cccs2)cc(NS(=O)(=O)c2cccs2)c1	rCAG binder-1 67.2 | rCAG bind conf 73.0 | dCAG dye counter 35.4
